Out of some 310,000 compounds screened, about 14,000 (4.5%) showed an effect of 50% or more. Effects have a minus sign here. This is one part of a sample in which strong results are shown more often than they occur.
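Note: peak tail current of the secondary pulse compared with the same well before compound.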

For this experiment, the target named is human ether-à-go-go-related gene (hERG) potassium channel (human, UniProt Q12809). In words: primary screen, population patch clamp on CHO cells stably expressing hERG; higher = less effect of the substance.
Chain of human ether-à-go-go-related gene (hERG) potassium channel (Q12809 whole entry, looked up): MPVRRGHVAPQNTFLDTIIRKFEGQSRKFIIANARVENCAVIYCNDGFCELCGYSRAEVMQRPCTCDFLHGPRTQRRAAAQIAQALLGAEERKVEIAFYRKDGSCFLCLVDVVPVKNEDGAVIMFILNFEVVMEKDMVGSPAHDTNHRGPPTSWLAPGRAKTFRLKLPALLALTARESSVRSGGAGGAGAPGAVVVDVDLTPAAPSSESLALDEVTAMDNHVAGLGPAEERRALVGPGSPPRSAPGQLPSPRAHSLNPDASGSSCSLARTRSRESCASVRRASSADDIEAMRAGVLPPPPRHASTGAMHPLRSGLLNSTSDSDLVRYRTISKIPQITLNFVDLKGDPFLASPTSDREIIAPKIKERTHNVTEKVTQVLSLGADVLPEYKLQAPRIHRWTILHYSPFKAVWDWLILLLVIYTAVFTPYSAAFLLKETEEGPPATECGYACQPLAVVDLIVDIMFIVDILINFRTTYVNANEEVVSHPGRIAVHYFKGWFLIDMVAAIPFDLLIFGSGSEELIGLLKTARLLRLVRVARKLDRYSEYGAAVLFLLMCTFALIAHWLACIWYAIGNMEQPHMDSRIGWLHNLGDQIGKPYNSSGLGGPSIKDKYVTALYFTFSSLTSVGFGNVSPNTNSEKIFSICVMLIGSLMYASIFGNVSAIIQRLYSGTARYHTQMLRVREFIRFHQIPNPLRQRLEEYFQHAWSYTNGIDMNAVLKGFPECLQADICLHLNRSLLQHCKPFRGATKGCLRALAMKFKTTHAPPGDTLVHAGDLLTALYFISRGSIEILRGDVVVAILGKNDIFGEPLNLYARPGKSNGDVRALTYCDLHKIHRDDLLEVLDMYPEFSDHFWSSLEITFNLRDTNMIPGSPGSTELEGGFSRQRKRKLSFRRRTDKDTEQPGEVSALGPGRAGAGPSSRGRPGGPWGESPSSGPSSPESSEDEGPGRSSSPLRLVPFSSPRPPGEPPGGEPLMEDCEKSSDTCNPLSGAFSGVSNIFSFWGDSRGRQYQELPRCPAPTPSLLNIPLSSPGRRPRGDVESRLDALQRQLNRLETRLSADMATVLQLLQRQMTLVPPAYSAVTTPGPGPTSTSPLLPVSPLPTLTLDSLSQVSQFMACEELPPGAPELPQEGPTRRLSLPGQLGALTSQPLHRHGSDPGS
`CC(=O)N1CCN(C(=O)c2ccc(-n3c(C)ccc3C)cc2)CC1`: the “hERG current change (%, negative = inhibition) at 10uM” value was found to be -1.54%.

Consider `COc1ccc(F)c(CN(C)CC2CCCN(CCc3ccc(F)cc3)C2)c1` (centres unmarked), for which the “hERG current change (%, negative = inhibition) at 10uM” value is on record as -73.4%. As for `O=C(COc1ccc(-c2ccccc2)cc1)NNC(=O)Nc1ccccc1`, the figure is -2.73%; as for `Cc1nccn1-c1ccc(C(F)(F)F)cc1[N+](=O)[O-]`, 11.2%. Regarding `Cc1ccc(S(=O)(=O)N2CCCCC2CCNC(=O)C(=O)NCC2CCCO2)cc1` (centres unmarked), the “hERG current change (%, negative = inhibition) at 10uM” value is -23.6%.

Turning to `Cc1cc(N/N=C/c2ccccc2O)c2ccccc2n1`, the “hERG current change (%, negative = inhibition) at 10uM” value is -72.5%. As for `Nc1nnc(SCc2nnc(-c3ccccc3)o2)s1`, the figure is -1.84%; as for `Cc1noc(C)c1CCC(=O)N1CCCC(N2CCN(c3ccc(F)cc3)CC2)C1` (centres unmarked), -53.4%.

As for `CN(C(=O)COC(=O)c1cc(-c2ccccc2Cl)nc2ccccc12)C1CCS(=O)(=O)C1` (centres unmarked), the “hERG current change (%, negative = inhibition) at 10uM” value was -30.9%.

As for `Cn1c(COc2ccc([N+](=O)[O-])cc2)nnc1SCC(N)=O`, the “hERG current change (%, negative = inhibition) at 10uM” value was determined as 1.54%.

With `COc1ccc(C(=O)Nc2nnc(C)s2)cc1S(=O)(=O)N1CCOCC1`, the “hERG current change (%, negative = inhibition) at 10uM” value is -14%. In the case of `O=C(Nc1ccccc1C(=O)Nc1ccc(Br)cn1)c1cccc([N+](=O)[O-])c1`, the “hERG current change (%, negative = inhibition) at 10uM” value was 16.6%.

With `COc1ccc(OCC(O)CNc2ccc(Br)cc2)cc1` (centres unmarked), the “hERG current change (%, negative = inhibition) at 10uM” value amounted to 9.56%. As to `COC(=O)CN1C(=O)[C@H]2[C@@H](c3ccc(C)o3)N3C(=O)CN(CCO)C(=O)[C@@]3(C)[C@H]2C1=O`, the “hERG current change (%, negative = inhibition) at 10uM” value was -2.13%. The figure for `O=C(O)/C=C\C(=O)O.OCCN1CCN(C2CCC(c3ccc(F)cc3)c3ccc(F)cc32)CC1` (centres unmarked) is -44.5%.

As for `CCCCS(=O)CC(CS(=O)CCCC)OC(=O)c1ccccc1` (centres unmarked), the “hERG current change (%, negative = inhibition) at 10uM” value was -35.2%. In the case of `O=C(Nc1ccncc1)C1CCN(S(=O)(=O)c2ccc(Cl)c(C(F)(F)F)c2)CC1`, the “hERG current change (%, negative = inhibition) at 10uM” value is -69.9%. As to `CCC(C)NCCCOc1ccc(Cl)cc1C(C)(C)C.O=C(O)C(=O)O` (centres unmarked), the “hERG current change (%, negative = inhibition) at 10uM” value was -8.48%. For the compound `CN1C(=O)C(CC(=O)O)S/C1=N\N=C\c1ccc(O)cc1O` (centres unmarked), the “hERG current change (%, negative = inhibition) at 10uM” value is recorded as 6.03%.

For `O=[N+]([O-])c1cc([N+](=O)[O-])c2nonc2c1Nc1ccc(O)cc1`, the “hERG current change (%, negative = inhibition) at 10uM” value is on record as -56.9%. As for `COc1ccc(C(=O)NC(=S)SCC(=O)O)cc1`, the figure is 21.8%; as for `CCCCCCn1cc(C(=O)OCC)c(=O)c2cc(F)c(F)cc21`, -52.6%; as for `Cc1nn(Cc2ccccc2)c(Cl)c1C(=O)OCC(=O)NC(=O)NC12CC3CC(CC(C3)C1)C2`, 11.5%.

For the compound `Cn1c(OCc2cccnc2)nc2c1c(=O)n(Cc1ccc(Br)cc1)c(=O)n2C`, the “hERG current change (%, negative = inhibition) at 10uM” value is listed as -57.3%. Regarding `Cn1cc(Br)c(C(=O)NC2CCCCCC2)n1`, the “hERG current change (%, negative = inhibition) at 10uM” value stood at 2.74%.

Turning to `Cc1ccc(OC(C)C(=O)Nc2ccc3c(c2)n(C)c(=O)n3C)c(C)c1` (centres unmarked), the “hERG current change (%, negative = inhibition) at 10uM” value is listed as 11.7%. On to `CCn1c(=O)c(C(=O)CN2CCN(S(=O)(=O)c3ccccc3)CC2)c(N)n(Cc2ccccc2)c1=O`, for which the “hERG current change (%, negative = inhibition) at 10uM” value is -14.6%. For the compound `Cc1c(C(=O)NNC(=O)c2ccccc2O)oc2ccc(Br)cc12`, the “hERG current change (%, negative = inhibition) at 10uM” value is on record as 8.46%. The figure for `Clc1ccccc1-c1nnc2sc(-c3ccco3)nn12` is -21.8%; for `COc1ccc(N2CCN(S(=O)(=O)c3c(C)noc3/C=C/N(C)C)CC2)cc1` it is -0.914%. As to `CC1=CC(=O)c2c(O)ccc(O)c2C1=O`, the “hERG current change (%, negative = inhibition) at 10uM” value was -42.6%. Take `Cc1cc(C)nc(/N=C(\N)Nc2cccc(OCc3ccccc3)c2)n1`: the “hERG current change (%, negative = inhibition) at 10uM” value is recorded as -74.1%.

As to `Cn1nccc1C(=O)NC1CCN(Cc2ccccc2)CC1`, the “hERG current change (%, negative = inhibition) at 10uM” value was -14.4%. Turning to `COc1ccc2oc(C)c(C(=O)NN)c2c1`, the “hERG current change (%, negative = inhibition) at 10uM” value is recorded as -1.4%. Take `O=C(CCc1nc(-c2ccccc2)no1)NC1CCCCCC1`: the “hERG current change (%, negative = inhibition) at 10uM” value is recorded as 1.28%. In the case of `COCc1cc(C)nc(OCC(=O)N/N=C/c2ccc(-c3cc([N+](=O)[O-])ccc3Cl)o2)c1C#N`, the “hERG current change (%, negative = inhibition) at 10uM” value was determined as 18%. As for `CCOc1ccc(CN(C)CC(=O)NCc2ccccc2Cl)cc1`, the “hERG current change (%, negative = inhibition) at 10uM” value is reported as -89.1%. For the compound `COc1ccccc1N1CCN(C(=O)CSc2nc3ccccc3nc2N2CCCCC2)CC1`, the “hERG current change (%, negative = inhibition) at 10uM” value came to 19%. As to `Cc1ccc(SCC(=O)Nc2ccc(N3CCOCC3)cc2)c(C)c1`, the “hERG current change (%, negative = inhibition) at 10uM” value is 10.5%. As to `O=C(O)C(=O)O.O=C(c1ccccc1F)N1CCN(Cc2ccc3c(c2)OCO3)CC1`, the “hERG current change (%, negative = inhibition) at 10uM” value was 6.48%. Consider `C=C(C)c1cccc(C(C)(C)NC(=O)N2CCN(c3ccccc3OC)CC2)c1`, for which the “hERG current change (%, negative = inhibition) at 10uM” value is on record as 4.28%.
